Data on 38 molecules can be found in PubChem BioAssay (NCI).

Molecules are shown by their SMILES. About 83,000 compounds went through this panel and 20% of them were active in at least one assay; those are over-represented in the sample as a whole.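 Results are percent growth after 48 hours of single-concentration exposure. 100 means growth as in untreated cells, lower positive values show inhibition; negative values down to -100 show cell death.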 Active and inactive are the calls of the source. How the source made its calls: active means growth percent below 10; inactive means the rest.

The subject of the first assay is MDA-MB-231 breast. As to the kind of experiment: NCI-60 one-dose screen, 48 h (100 = growth as untreated, 0 = no growth, -100 = all killed). The conditions noted are these: 10 µM unless noted.
Regarding `O=C1COCCN1c1ccc(NCc2cn(C(=O)c3ccc(Cl)cc3)c3ccccc23)cc1`, the growth was 118% (inactive).

`COc1ccc(-c2cnc3ccccc3n2)cc1`: the growth was 92.7% (inactive).

Take `CCOC(=O)C1=C(N)Oc2c(sc3c(C)cccc23)C1c1ccc(OC)cc1` (stereo unspecified): the growth was 46.3% (inactive).

For the molecule `FC(F)(F)c1cc(Nc2ccc3c(OCCCN4CCOCC4)cccc3n2)ccc1Cl`, the growth is 10.1% (inactive).

As to `COc1cc(C(=O)c2cc(C)c3[nH]c4ccc(O)cc4c3c2C)cc(OC)c1OC`, the growth was 28.3% (inactive).

On to `Cc1ccc(C(=O)N/N=C/c2cccc(Oc3ccccc3)c2)cn1`, for which the growth was 65.3% (inactive).

For `CC(=O)CC(c1cccs1)c1c(-c2ccccc2)[nH]c2ccccc12` (stereo unspecified), the growth was 86.9% (inactive).

Take `NC(=O)C1(Nc2ccc(Br)cc2)CCCC1`: the growth is 101% (inactive).

Turning to `COc1ccc(-c2c(C(=O)NS(C)(=O)=O)n(Cc3cccc(C(F)(F)F)c3)c3ccccc23)cc1`, the growth was 95.5% (inactive).

Turning to `O=C1NC(=O)C(c2ccccc2)(c2ccccc2)N1Cc1cn(-c2c3ccccc3nc3ccccc23)nn1`, the growth was 73.1% (inactive).

For the molecule `CCCCn1c(-c2ccc(C(=O)O/N=C(\N)c3ccc(OC)cc3)cc2)nc(-c2ccccc2)c1-c1ccccc1`, the growth is -6.79% (active).

With `COc1cc(Nc2nc(NCCN)nc3cc[nH]c(=O)c23)cc(OC)c1`, the growth was 75.7% (inactive).

For `COc1ccc(-c2[nH]c3ccc(OC)cc3c2/C=C(\C#N)S(=O)(=O)c2ccccc2)cc1`, the growth is 14.9% (inactive).

As to `COc1ccc(C2=Nn3c(nnc3-c3cc(Cl)cc(Cl)c3Cl)SC2)cc1`, the growth is 10.3% (inactive).

`COc1ccc(C(=S)N2CCN(c3cccc(C)c3)CC2)cc1OC`: the growth was 77.3% (inactive).

In the case of `COc1cc(CCCO)c(OC)c(OC)c1OC`, the growth is 109% (inactive).

In the case of `O=C(Nc1nc2ccc(F)cc2s1)c1cccnc1Nc1ccc(Cl)cc1Cl`, the growth was 34.5% (inactive).

As for `Cc1cccc2c3c(sc12)C(c1ccc(F)cc1)C(C#N)=C(N)O3` (stereo unspecified), the growth was 26.9% (inactive).

Regarding `BrCCCc1n(Cc2ccc3ccccc3c2)c2ccccc2[n+]1Cc1ccc2ccccc2c1`, the growth was -60.8% (active).

In the case of `CCOC(=O)Cn1c(C)c(/C=N/NC(=O)c2cc3c(ccc4ccccc43)o2)c2ccccc21`, the growth is 38.8% (inactive).

Turning to `CCOC(=O)c1sc2ncc(-c3ccc(OC)cc3)n2c1C`, the growth is 92.4% (inactive).

For `O=c1c2cccc(F)c2sc2c(NCCCNCCO)nc3ccccc3c12`, the growth is 5.79% (active).

For the molecule `CNCCCNc1nc2ccccc2c2c(=O)c3cc(F)ccc3sc12`, the growth is -53.7% (active).

For the molecule `CC(=O)OC[C@H]1OC(Sc2sc(C(=O)c3ccc(Cl)cc3)c(N)c2-c2nc3ccccc3s2)[C@H](OC(C)=O)[C@@H](OC(C)=O)[C@@H]1OC(C)=O` (stereo partly specified), the growth was 56.2% (inactive).

On to `OC(c1ccccc1)C(NC(Cc1ccccc1)c1ccccc1)c1ccccc1` (stereo unspecified), for which the growth was 78.7% (inactive).

With `CCOC(=O)c1cn2ncnc(Oc3ccc(NC(=O)NCCN(C)C)c(Cl)c3)c2c1C`, the growth is 65.2% (inactive).

As to `Cc1nc2ccccc2c(/C=C/c2ccccc2)c1C(=O)/C=C/c1ccc(C(F)(F)F)cc1`, the growth was -43.7% (active).

Take `Cc1[nH]c(C(=O)Nc2ccc(C(=O)NCCN)cc2OC(C)C)c(Cl)c1Cl`: the growth was -27% (active).

`CN1CCN(c2ccc(-c3cnc4c(-c5csc6ccccc56)cnn4c3)cc2)CC1`: the growth is -25.3% (active).

Turning to `c1ccc(-c2nc3sc(-c4ccccc4)cn3n2)cc1`, the growth is 64.5% (inactive).

Regarding `COc1c(B(O)O)cc(F)cc1-c1nc2ccc3[nH]ncc3c2c2c1CCCC2`, the growth is 22% (inactive).

Consider `CNCCCC12CCC(c3ccccc31)c1ccccc12`, for which the growth is 80.2% (inactive).

Consider `C=C1C(=O)O[C@H]2[C@H]1CC/C(COC(=O)C(C)c1ccc(CC(C)C)cc1)=C\CC[C@@]1(C)O[C@@H]21` (stereo partly specified), for which the growth was -58% (active).

As for `CC1=C(C)C(=O)C(Nc2cccc(C(=O)OC(C)(C)C)c2)=C(Br)C1=O`, the growth was -36.1% (active).

With `COc1ccc(C2CC(c3ccc(Nc4ccnc5cc(Cl)ccc45)cc3)=NN2C=O)cc1` (stereo unspecified), the growth was 78.8% (inactive).

Consider `Cc1nc(NC(=O)COc2ccc(/C=C3\Cc4ccc(Cl)cc4C3=O)cc2)sc1C`, for which the growth is 93.7% (inactive).

Consider `Cc1ccc2c(-c3cc(-c4ccccc4)nc(N)c3C#N)cc(=O)oc2c1`, for which the growth is 101% (inactive).

As to `CN(C)c1ccc(/C=N\Nc2cc(=O)[nH]c3ccc(Cl)cc23)cc1`, the growth was 91.5% (inactive).

The test system of the next assay is RXF 393 renal. Described as above. Particulars: 10 µM unless noted.
With `O=C1COCCN1c1ccc(NCc2cn(C(=O)c3ccc(Cl)cc3)c3ccccc23)cc1`, the growth is 8.91% (active).

With `COc1ccc(-c2cnc3ccccc3n2)cc1`, the growth is 108% (inactive).

For `CCOC(=O)C1=C(N)Oc2c(sc3c(C)cccc23)C1c1ccc(OC)cc1` (stereo unspecified), the growth is 29.8% (inactive).

In the case of `FC(F)(F)c1cc(Nc2ccc3c(OCCCN4CCOCC4)cccc3n2)ccc1Cl`, the growth was 23.9% (inactive).

As for `COc1cc(C(=O)c2cc(C)c3[nH]c4ccc(O)cc4c3c2C)cc(OC)c1OC`, the growth is 31.9% (inactive).

On to `Cc1ccc(C(=O)N/N=C/c2cccc(Oc3ccccc3)c2)cn1`, for which the growth was 71.6% (inactive).

As to `CC(=O)CC(c1cccs1)c1c(-c2ccccc2)[nH]c2ccccc12` (stereo unspecified), the growth is 99.9% (inactive).

On to `NC(=O)C1(Nc2ccc(Br)cc2)CCCC1`, for which the growth was 115% (inactive).

In the case of `COc1ccc(-c2c(C(=O)NS(C)(=O)=O)n(Cc3cccc(C(F)(F)F)c3)c3ccccc23)cc1`, the growth was 111% (inactive).

For the molecule `O=C1NC(=O)C(c2ccccc2)(c2ccccc2)N1Cc1cn(-c2c3ccccc3nc3ccccc23)nn1`, the growth is 85.6% (inactive).

On to `CCCCn1c(-c2ccc(C(=O)O/N=C(\N)c3ccc(OC)cc3)cc2)nc(-c2ccccc2)c1-c1ccccc1`, for which the growth is -49.8% (active).

Take `COc1cc(Nc2nc(NCCN)nc3cc[nH]c(=O)c23)cc(OC)c1`: the growth is 58.7% (inactive).

In the case of `COc1ccc(-c2[nH]c3ccc(OC)cc3c2/C=C(\C#N)S(=O)(=O)c2ccccc2)cc1`, the growth was -7.82% (active).

For `COc1ccc(C2=Nn3c(nnc3-c3cc(Cl)cc(Cl)c3Cl)SC2)cc1`, the growth is 14.4% (inactive).

In the case of `COc1ccc(C(=S)N2CCN(c3cccc(C)c3)CC2)cc1OC`, the growth was 67.8% (inactive).

Turning to `COc1cc(CCCO)c(OC)c(OC)c1OC`, the growth was 108% (inactive).

`O=C(Nc1nc2ccc(F)cc2s1)c1cccnc1Nc1ccc(Cl)cc1Cl`: the growth was 44.4% (inactive).

On to `Cc1cccc2c3c(sc12)C(c1ccc(F)cc1)C(C#N)=C(N)O3` (stereo unspecified), for which the growth is 38.7% (inactive).

As to `BrCCCc1n(Cc2ccc3ccccc3c2)c2ccccc2[n+]1Cc1ccc2ccccc2c1`, the growth was -77.6% (active).

Turning to `CCOC(=O)Cn1c(C)c(/C=N/NC(=O)c2cc3c(ccc4ccccc43)o2)c2ccccc21`, the growth is -11.1% (active).

As for `CCOC(=O)c1sc2ncc(-c3ccc(OC)cc3)n2c1C`, the growth is 111% (inactive).

On to `O=c1c2cccc(F)c2sc2c(NCCCNCCO)nc3ccccc3c12`, for which the growth was 50.8% (inactive).

Take `CNCCCNc1nc2ccccc2c2c(=O)c3cc(F)ccc3sc12`: the growth is 45.6% (inactive).

`CC(=O)OC[C@H]1OC(Sc2sc(C(=O)c3ccc(Cl)cc3)c(N)c2-c2nc3ccccc3s2)[C@H](OC(C)=O)[C@@H](OC(C)=O)[C@@H]1OC(C)=O` (stereo partly specified): the growth was 112% (inactive).

For `OC(c1ccccc1)C(NC(Cc1ccccc1)c1ccccc1)c1ccccc1` (stereo unspecified), the growth was 102% (inactive).

Take `CCOC(=O)c1cn2ncnc(Oc3ccc(NC(=O)NCCN(C)C)c(Cl)c3)c2c1C`: the growth was 55.6% (inactive).

`Cc1nc2ccccc2c(/C=C/c2ccccc2)c1C(=O)/C=C/c1ccc(C(F)(F)F)cc1`: the growth is -81.7% (active).

Consider `Cc1[nH]c(C(=O)Nc2ccc(C(=O)NCCN)cc2OC(C)C)c(Cl)c1Cl`, for which the growth is 83.5% (inactive).

Take `CN1CCN(c2ccc(-c3cnc4c(-c5csc6ccccc56)cnn4c3)cc2)CC1`: the growth was -66.4% (active).

For the molecule `c1ccc(-c2nc3sc(-c4ccccc4)cn3n2)cc1`, the growth was 97.7% (inactive).

As to `COc1c(B(O)O)cc(F)cc1-c1nc2ccc3[nH]ncc3c2c2c1CCCC2`, the growth was -34.5% (active).

In the case of `CNCCCC12CCC(c3ccccc31)c1ccccc12`, the growth is 61.7% (inactive).

With `C=C1C(=O)O[C@H]2[C@H]1CC/C(COC(=O)C(C)c1ccc(CC(C)C)cc1)=C\CC[C@@]1(C)O[C@@H]21` (stereo partly specified), the growth was -50.1% (active).

With `CC1=C(C)C(=O)C(Nc2cccc(C(=O)OC(C)(C)C)c2)=C(Br)C1=O`, the growth is 94.9% (inactive).

For the molecule `COc1ccc(C2CC(c3ccc(Nc4ccnc5cc(Cl)ccc45)cc3)=NN2C=O)cc1` (stereo unspecified), the growth is 76.7% (inactive).

Turning to `Cc1nc(NC(=O)COc2ccc(/C=C3\Cc4ccc(Cl)cc4C3=O)cc2)sc1C`, the growth was 135% (inactive).

Turning to `Cc1ccc2c(-c3cc(-c4ccccc4)nc(N)c3C#N)cc(=O)oc2c1`, the growth was 110% (inactive).

Consider `CN(C)c1ccc(/C=N\Nc2cc(=O)[nH]c3ccc(Cl)cc23)cc1`, for which the growth is 105% (inactive).
